In assay [1] the target is Vascular endothelial growth factor receptor 3 (Homo sapiens) (UniProt P35916). The following applies: at 10 µM.
Assay [2] concerns the target Macrophage colony-stimulating factor 1 receptor (Homo sapiens) (UniProt P07333). The following applies: at 1 µM.
Assay [3] has the same target. The following applies: at 10 µM.
Assay [4] has as its target Tyrosine-protein kinase Fyn (Homo sapiens) (UniProt P06241). The note with it: at 1 µM.
Assay [5] has the same target. The following applies: at 10 µM.
Assay [6] concerns the target T1, Mitogen-activated protein kinase kinase kinase kinase 2 (Homo sapiens) (UniProt Q12851).
T1 sequence (whole entry): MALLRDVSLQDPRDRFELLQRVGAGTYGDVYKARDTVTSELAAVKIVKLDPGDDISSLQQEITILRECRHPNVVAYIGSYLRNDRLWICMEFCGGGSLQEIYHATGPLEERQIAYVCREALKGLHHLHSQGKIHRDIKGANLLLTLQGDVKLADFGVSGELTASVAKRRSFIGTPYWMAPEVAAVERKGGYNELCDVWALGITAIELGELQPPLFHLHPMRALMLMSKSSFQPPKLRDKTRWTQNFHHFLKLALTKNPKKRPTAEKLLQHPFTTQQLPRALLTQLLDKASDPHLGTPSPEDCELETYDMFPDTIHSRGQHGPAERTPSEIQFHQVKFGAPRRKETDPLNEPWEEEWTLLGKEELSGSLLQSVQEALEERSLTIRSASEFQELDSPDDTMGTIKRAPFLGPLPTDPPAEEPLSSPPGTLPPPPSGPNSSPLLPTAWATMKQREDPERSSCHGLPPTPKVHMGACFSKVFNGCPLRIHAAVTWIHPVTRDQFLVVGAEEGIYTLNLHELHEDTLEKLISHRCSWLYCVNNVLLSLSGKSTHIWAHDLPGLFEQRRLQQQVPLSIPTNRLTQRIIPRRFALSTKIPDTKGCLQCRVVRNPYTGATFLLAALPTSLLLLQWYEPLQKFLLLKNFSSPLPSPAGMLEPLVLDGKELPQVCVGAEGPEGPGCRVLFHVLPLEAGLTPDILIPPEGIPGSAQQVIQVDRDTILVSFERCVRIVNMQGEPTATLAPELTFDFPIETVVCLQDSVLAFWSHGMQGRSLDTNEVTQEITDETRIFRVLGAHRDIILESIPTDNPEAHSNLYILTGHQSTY
The note with it: at 1 µM.

The target of assay [7] is T1, Mitogen-activated protein kinase kinase kinase kinase 2 (Homo sapiens). The note with it: at 10 µM.
For assay [8], the target named is G protein-coupled receptor kinase 5 (Homo sapiens) (UniProt P34947). The following applies: at 10 µM.
Sequence of G protein-coupled receptor kinase 5 (Homo sapiens) (P34947 whole entry, looked up): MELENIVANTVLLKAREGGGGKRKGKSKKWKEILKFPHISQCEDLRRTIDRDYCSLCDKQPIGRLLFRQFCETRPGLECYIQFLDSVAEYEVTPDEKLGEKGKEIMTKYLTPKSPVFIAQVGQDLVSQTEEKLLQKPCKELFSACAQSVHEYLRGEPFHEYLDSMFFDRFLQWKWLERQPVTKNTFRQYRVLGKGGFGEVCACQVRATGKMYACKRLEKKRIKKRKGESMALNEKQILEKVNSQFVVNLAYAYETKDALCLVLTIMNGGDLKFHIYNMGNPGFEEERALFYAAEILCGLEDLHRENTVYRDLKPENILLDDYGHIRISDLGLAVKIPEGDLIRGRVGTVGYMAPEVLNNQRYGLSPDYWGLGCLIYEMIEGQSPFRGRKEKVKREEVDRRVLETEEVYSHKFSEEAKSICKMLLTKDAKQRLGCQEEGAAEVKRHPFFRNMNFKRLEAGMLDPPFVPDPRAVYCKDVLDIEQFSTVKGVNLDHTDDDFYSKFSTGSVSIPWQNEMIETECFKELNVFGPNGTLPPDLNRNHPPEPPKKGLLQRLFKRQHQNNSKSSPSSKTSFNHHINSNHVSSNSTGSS
Assay [9] addresses G protein-coupled receptor kinase 6 (Homo sapiens) (UniProt P43250). The following applies: at 10 µM.
In assay [10] the target is T2, Rhodopsin kinase GRK7 (Homo sapiens) (UniProt Q8WTQ7).
T2 sequence (whole entry): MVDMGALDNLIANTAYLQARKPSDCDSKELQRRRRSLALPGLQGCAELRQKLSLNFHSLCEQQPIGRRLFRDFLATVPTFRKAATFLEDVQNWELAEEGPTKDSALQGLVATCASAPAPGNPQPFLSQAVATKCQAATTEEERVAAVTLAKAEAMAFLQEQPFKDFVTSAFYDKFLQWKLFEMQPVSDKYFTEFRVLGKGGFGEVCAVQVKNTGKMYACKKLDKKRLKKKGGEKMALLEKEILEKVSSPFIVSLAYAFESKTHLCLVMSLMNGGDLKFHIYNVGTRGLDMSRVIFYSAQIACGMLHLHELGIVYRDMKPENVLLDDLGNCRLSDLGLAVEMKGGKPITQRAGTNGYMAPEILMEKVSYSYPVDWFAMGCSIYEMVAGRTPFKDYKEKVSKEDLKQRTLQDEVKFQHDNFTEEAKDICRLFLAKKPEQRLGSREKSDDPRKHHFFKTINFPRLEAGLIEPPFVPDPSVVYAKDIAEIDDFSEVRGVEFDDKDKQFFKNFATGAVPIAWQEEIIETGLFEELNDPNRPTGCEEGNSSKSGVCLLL
The following applies: at 1 µM.

The target in assay [11] is T2, Rhodopsin kinase GRK7 (Homo sapiens). The note with it: at 10 µM.
In assay [12] the target is Glycogen synthase kinase-3 alpha (Homo sapiens) (UniProt P49840). The note with it: at 1 µM.
Sequence of Glycogen synthase kinase-3 alpha (Homo sapiens) (P49840 2-483 limits assumed): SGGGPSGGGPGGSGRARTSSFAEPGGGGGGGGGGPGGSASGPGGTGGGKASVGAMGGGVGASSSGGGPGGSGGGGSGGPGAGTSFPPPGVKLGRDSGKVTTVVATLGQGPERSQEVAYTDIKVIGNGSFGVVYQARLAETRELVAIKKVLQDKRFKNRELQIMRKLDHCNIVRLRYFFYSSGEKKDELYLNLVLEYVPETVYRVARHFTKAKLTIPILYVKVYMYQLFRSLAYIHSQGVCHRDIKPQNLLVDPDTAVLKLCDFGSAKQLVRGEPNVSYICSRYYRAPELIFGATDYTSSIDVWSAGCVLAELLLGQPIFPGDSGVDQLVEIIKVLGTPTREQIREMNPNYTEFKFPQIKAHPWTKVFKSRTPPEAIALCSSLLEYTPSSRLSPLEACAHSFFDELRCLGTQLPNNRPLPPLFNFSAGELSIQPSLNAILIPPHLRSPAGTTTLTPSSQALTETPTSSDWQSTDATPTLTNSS
Assay [13] shares this target. The following applies: at 10 µM.
For assay [14], the target named is Glycogen synthase kinase-3 beta (Homo sapiens) (UniProt P49841). The following applies: at 1 µM.
Sequence of Glycogen synthase kinase-3 beta (Homo sapiens) (P49841 whole entry, looked up): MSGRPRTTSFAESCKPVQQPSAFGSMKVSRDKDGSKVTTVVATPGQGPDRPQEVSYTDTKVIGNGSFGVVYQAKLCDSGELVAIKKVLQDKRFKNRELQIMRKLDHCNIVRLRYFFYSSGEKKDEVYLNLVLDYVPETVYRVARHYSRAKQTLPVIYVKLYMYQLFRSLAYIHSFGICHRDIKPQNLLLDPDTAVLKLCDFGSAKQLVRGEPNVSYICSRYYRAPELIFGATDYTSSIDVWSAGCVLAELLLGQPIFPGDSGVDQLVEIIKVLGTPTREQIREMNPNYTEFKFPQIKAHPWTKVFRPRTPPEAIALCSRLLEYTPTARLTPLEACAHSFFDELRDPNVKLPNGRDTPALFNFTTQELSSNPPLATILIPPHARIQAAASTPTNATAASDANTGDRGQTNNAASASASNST
The target is the same in assay [15]. The following applies: at 10 µM.
Assay [16] concerns the target Homeodomain-interacting protein kinase 1 (Homo sapiens) (UniProt Q86Z02). The following applies: at 1 µM.
Assay [17] shares this target. The note with it: at 10 µM.
For assay [18], the target named is Homeodomain-interacting protein kinase 2 (Homo sapiens) (UniProt Q9H2X6). The note with it: at 1 µM.
Sequence of Homeodomain-interacting protein kinase 2 (Homo sapiens) (Q9H2X6 whole entry, looked up): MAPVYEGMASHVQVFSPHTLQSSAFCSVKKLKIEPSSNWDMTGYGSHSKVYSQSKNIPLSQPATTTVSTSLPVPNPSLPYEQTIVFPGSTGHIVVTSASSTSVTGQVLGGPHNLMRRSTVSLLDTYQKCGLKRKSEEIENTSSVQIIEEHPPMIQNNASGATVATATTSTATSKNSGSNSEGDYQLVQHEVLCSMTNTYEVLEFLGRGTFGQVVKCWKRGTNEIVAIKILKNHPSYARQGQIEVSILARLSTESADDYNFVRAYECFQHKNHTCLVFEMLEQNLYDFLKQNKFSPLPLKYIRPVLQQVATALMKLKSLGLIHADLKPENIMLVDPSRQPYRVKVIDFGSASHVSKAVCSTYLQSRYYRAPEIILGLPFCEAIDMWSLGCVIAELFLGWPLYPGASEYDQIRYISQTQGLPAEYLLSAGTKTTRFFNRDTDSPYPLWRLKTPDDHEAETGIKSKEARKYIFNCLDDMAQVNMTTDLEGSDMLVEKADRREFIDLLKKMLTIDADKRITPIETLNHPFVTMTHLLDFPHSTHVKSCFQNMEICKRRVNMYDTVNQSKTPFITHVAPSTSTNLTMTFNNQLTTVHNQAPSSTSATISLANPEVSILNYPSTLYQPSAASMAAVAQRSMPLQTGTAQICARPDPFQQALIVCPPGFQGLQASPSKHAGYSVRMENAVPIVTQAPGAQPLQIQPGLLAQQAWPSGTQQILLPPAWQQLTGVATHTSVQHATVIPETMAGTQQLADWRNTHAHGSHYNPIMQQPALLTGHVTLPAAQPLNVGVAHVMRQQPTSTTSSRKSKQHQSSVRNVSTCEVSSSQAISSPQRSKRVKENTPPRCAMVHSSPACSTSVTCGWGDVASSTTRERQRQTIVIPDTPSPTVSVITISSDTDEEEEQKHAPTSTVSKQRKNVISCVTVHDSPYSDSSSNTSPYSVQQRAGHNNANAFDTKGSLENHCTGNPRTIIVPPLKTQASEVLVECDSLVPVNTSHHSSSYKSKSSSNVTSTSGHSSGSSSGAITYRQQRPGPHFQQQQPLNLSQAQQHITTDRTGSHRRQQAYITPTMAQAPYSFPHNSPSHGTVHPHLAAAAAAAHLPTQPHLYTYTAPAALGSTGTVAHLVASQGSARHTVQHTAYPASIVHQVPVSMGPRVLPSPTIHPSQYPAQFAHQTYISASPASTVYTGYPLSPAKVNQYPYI
The target is the same in assay [19]. The note with it: at 10 µM.
In assay [20] the target is Homeodomain-interacting protein kinase 3 (Homo sapiens) (UniProt Q9H422). The note with it: at 1 µM.
Sequence of Homeodomain-interacting protein kinase 3 (Homo sapiens) (Q9H422 whole entry, looked up): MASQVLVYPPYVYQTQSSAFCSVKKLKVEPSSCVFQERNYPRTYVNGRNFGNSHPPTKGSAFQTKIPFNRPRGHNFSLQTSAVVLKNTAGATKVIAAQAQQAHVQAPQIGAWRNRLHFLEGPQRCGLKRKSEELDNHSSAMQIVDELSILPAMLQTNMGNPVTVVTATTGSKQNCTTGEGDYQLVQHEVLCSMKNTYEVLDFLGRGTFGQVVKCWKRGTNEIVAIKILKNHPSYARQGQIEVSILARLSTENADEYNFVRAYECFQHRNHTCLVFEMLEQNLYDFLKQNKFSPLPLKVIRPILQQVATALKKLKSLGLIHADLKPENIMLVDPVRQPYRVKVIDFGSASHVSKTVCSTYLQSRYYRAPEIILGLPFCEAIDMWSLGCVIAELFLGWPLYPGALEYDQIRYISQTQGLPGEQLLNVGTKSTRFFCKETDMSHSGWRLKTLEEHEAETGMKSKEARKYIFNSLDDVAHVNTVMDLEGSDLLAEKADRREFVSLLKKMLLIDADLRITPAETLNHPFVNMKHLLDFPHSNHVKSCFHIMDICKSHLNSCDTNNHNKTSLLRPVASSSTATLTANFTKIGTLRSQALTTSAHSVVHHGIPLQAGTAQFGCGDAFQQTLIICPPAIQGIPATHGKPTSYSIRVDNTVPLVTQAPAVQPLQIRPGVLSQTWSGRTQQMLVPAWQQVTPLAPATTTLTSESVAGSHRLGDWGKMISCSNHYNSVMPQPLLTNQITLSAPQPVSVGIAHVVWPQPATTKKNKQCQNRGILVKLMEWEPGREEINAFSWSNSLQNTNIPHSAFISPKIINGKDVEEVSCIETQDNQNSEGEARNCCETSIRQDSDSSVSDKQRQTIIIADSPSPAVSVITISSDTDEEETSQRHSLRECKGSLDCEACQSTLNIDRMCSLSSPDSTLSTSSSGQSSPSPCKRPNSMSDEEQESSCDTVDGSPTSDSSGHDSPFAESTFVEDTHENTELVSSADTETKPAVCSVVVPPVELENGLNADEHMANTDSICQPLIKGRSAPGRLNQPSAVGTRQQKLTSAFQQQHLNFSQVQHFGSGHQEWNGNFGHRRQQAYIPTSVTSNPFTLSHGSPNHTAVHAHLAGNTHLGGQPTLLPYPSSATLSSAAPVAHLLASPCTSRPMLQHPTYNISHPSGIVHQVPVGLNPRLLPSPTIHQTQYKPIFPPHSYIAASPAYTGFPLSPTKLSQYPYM

This passage reports residual activity results from ChEMBL document CHEMBL2218924, “A broad activity screen in support of a chemogenomic map for kinase signalling research and drug discovery” (Biochem J, 2013).

Sequence of Macrophage colony-stimulating factor 1 receptor (Homo sapiens) (P07333 whole entry): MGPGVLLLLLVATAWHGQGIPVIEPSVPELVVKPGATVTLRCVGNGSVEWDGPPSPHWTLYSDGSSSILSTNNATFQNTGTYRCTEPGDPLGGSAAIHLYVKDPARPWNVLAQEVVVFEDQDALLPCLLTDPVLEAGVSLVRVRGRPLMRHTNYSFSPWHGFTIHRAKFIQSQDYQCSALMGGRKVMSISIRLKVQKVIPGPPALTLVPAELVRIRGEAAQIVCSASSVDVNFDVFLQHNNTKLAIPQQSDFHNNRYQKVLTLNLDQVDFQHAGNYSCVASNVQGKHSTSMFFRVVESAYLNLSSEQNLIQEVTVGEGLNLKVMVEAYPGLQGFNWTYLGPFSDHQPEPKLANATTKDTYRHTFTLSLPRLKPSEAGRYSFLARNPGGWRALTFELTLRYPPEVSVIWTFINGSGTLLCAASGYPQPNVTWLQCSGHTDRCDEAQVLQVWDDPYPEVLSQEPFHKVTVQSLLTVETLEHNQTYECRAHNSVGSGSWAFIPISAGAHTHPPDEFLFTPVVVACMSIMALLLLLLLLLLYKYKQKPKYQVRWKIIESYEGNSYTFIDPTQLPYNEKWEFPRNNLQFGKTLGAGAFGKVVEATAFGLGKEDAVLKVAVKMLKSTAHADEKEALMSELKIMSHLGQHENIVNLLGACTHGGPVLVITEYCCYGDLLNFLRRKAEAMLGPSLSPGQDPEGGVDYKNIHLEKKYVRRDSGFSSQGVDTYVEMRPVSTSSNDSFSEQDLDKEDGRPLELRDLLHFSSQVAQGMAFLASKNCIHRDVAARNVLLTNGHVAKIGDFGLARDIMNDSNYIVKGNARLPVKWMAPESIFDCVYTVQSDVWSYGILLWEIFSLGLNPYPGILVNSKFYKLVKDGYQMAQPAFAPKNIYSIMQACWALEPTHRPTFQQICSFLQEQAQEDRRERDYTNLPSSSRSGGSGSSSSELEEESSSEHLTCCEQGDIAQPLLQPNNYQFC

Consider `COc1ccc(S(=O)(=O)N(CCO)c2ccccc2CN(C)C/C=C/c2ccc(Cl)cc2)cc1`, for which the residual activity in assay [1] worked out at 93%; in assay [2], 78%; in assay [3], 64%; in assay [4] it was 73%; in assay [5] it was 37%; in assay [6], 85%. The residual activity turned out to be 81% in assay [7]; 87% in [8]; 86% in assay [9]; 99% in [10]; 85% in assay [11]; 100% in assay [12]. In addition, the residual activity in assay [13] turned out to be 103%; in assay [14] it was 123%; in [15], 121%; in [16], 112%; in assay [17], 93%; in assay [18] it was 103%. Besides, the residual activity worked out at 94% in [19] and 103% in [20].
For the compound `COc1ccc(OC)c2c(=S)c3ccccc3[nH]c12`, the residual activity came to 60% in assay [1]; 84% in [2]; 62% in assay [3]; 83% in assay [4]; 90% in assay [5]; 90% in assay [6]. The residual activity in assay [7] stood at 80%; in assay [8], 97%; in [9] it was 80%; in [10], 84%; in [11], 83%; in assay [12] it was 100%. The residual activity was determined as 85% in [13]; 118% in [14]; 94% in assay [15]; 105% in assay [16]; 67% in assay [17]; 98% in [18]. Also, the results for the residual activity in [19] and in assay [20] were 53% and 99%, respectively.
Turning to `Cc1cc2ncc(-c3ccccc3)nc2cc1C`, the residual activity amounted to 26% in [1]; 36% in assay [2]; 6% in assay [3]; 98% in assay [4]; 27% in assay [5]; 98% in assay [6]. Further, the residual activity in assay [7] is 90%; in assay [8] it was 102%; in [9] it was 101%; in assay [10] it was 102%; in assay [11], 94%; in [12], 104%. For the same compound, the residual activity is 130% in assay [13]; 88% in assay [14]; 106% in assay [15]; 94% in assay [16]; 102% in assay [17]; 102% in [18]. The residual activity in assay [19] is 97%; in assay [20], 105%.
`Cn1cnc2cc3c(Nc4cccc(Br)c4)ncnc3cc21`: the residual activity in [1] amounted to 8%; in assay [2], 94%; in assay [3], 37%; in [4], 67%; in assay [5], 34%; in [6], 86%. Besides, the residual activity in assay [7] turned out to be 70%; in [8], 93%; in assay [9] it was 96%; in assay [10], 100%; in [11], 86%; in assay [12], 103%. In addition, the residual activity was 105% in assay [13]; 102% in assay [14]; 82% in [15]; 96% in [16]; 105% in assay [17]; 102% in [18]. Besides, the residual activity in [19] came out at 92%; in assay [20], 95%.
As for `Cc1ccc(S(=O)(=O)/C=C/C#N)cc1`, the residual activity in [1] was 89%; in assay [2], 84%; in assay [3], 89%; in [4], 88%; in assay [5] it was 100%; in assay [6], 90%. Further, the residual activity came to 89% in assay [7]; 101% in assay [8]; 94% in [9]; 95% in assay [10]; 90% in assay [11]; 115% in assay [12]. Besides, the residual activity in assay [13] came to 102%; in [14], 117%; in assay [15] it was 121%; in assay [16] it was 104%; in assay [17] it was 90%; in [18] it was 101%. Also, the residual activity in assay [19] amounted to 96%; in assay [20], 103%.
On to `COc1cc2ncnc(Nc3ccc(O)c(Br)c3)c2cc1OC`, for which the residual activity was found to be 2% in assay [1]; 63% in [2]; 22% in assay [3]; 49% in [4]; 9% in assay [5]; 52% in [6]. Besides, the residual activity in assay [7] worked out at 18%; in assay [8], 89%; in assay [9], 78%; in assay [10] it was 75%; in assay [11] it was 69%; in assay [12], 116%. Also, the residual activity in [13] is 108%; in assay [14], 89%; in assay [15], 86%; in assay [16], 97%; in assay [17], 104%; in assay [18] it was 87%. The residual activity in assay [19] amounted to 75%; in [20] it was 95%.
Regarding `CO[C@@H]1[C@H](N(C)C(=O)c2ccccc2)C[C@H]2O[C@]1(C)n1c3ccccc3c3c4c(c5c6ccccc6n2c5c31)C(=O)NC4`, the residual activity worked out at 3% in assay [1]; 0% in [2]; 1% in assay [3]; 6% in [4]; 10% in assay [5]; 4% in [6]. Moreover, the residual activity in assay [7] was determined as 0%; in [8], 74%; in [9], 70%; in assay [10], 8%; in [11] it was 3%; in assay [12], 17%. Besides, the residual activity amounted to 14% in assay [13]; 39% in assay [14]; 19% in [15]; 95% in assay [16]; 83% in assay [17]; 75% in assay [18]. In addition, the residual activity in assay [19] is 35%; in assay [20], 80%.
